Source: PubChem BioAssay (The Scripps Research Institute Molecular Screening Center)
OPRM1-OPRD1 inv: inverse agonists of human mu-delta opioid receptor heterodimerization | P35372+P41143 | cell-based MOR-DOR heterodimer luminescence, inverse agonism | inhibition, % at 9.3 µM | 340,000 compounds, 0.21% hits | AID 504357; in the data active = inhibition above about 22%, passing the limit was not always enough;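 also: 0% = cells with DMSO and 100% = wells without cells with DMSO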
Target sequence (P35372 whole entry, looked up): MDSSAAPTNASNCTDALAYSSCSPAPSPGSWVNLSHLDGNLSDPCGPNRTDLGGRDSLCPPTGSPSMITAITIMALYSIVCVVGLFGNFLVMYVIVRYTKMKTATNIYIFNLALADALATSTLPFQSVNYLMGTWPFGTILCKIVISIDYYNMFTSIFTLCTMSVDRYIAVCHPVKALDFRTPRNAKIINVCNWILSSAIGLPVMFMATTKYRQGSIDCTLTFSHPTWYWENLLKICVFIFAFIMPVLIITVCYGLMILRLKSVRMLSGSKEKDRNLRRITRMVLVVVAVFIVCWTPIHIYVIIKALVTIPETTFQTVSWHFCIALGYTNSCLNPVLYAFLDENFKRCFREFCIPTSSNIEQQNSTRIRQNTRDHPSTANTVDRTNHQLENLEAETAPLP
Target sequence (P41143 whole entry, looked up): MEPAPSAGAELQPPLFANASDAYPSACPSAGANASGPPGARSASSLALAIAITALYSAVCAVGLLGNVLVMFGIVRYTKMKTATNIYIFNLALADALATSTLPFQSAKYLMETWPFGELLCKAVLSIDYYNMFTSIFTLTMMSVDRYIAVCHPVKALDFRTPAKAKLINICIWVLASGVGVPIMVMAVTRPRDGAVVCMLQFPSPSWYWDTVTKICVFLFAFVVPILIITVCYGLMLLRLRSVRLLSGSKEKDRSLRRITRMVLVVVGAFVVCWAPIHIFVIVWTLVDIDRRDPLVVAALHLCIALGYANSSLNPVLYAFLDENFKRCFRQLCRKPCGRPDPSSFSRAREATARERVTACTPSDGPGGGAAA
MOR-DOR ag: agonists of human mu-delta opioid receptor heterodimerization; cells, OPRM1-OPRD1 heterodimerization, luminescence; activation, % at 9.3 µM; 340,000 compounds, 0.3% hits; AID 504326; in the data active = activation above about 18%;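 also: 0% = vehicle-treated cells and 100% = reference agonist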
HTR5A ag: HTR5A agonism, opioid heterodimer counter-screen; 340,000 compounds, 0.61% hits; P47898; activation, % at 9.3 µM; HTR5A agonist assay, luminescence, cell-based; in the data active = activation mostly above about 9.5%, no sharp cut-off; inactive = mostly below about 7.6%;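 also: 0% = cells with vehicle only and 100% = reference agonist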
HTR5A inv ctr: inverse agonist of human HTR5A in OPRM1-OPRD1 counter-screen; AID 504634; inhibition, % at 9.3 µM; P47898; 340,000 compounds, 0.083% hits; HTR5A cell line, luminescence, inverse agonism; in the data active = inhibition mostly above about 23%, no sharp cut-off; inactive = mostly below about 18%;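 also: 0% = cells with DMSO and 100% = no-cell wells with DMSO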
* hit, by the source's call. In the library only some 1.1% were active in any assay of this set; here they are far more common.

SMILES	OPRM1-OPRD1 inv	MOR-DOR ag	HTR5A ag	HTR5A inv ctr
CCOC(=O)C1(CC2CC2)CCN(Cc2cn[nH]c2-c2ccccc2)CC1	8.3	-1.8	-1.7	4.6
COc1cc(N=Nc2ccc(C)cc2S(N)(=O)=O)c(C)cc1N	12.0	-2.3	9.8*	-35.0
COc1ccc(OCC(=O)NCCNC(=O)c2cccnc2)cc1	-4.1	0.6	-1.9	11.1
Cc1cc(C(=O)CCl)c(C)n1CCc1ccc(F)cc1	-16.4	3.3	7.1	3.0
CCCOc1ccc(Br)cc1/C=N/NC(=O)c1cc(OC)c(OC)c(OC)c1	-17.9	3.5	4.2	-27.2
COc1ccc(-c2nnc(SCC(=O)NC3CCCCC3)n2N)cc1	6.3	-1.2	4.5	-9.0
Cc1ccc(S(C)=O)cc1-n1c(=O)n(Cc2ccccc2)c(=O)c2[nH]cnc21 (configuration not stated)	69.2*	-12.5	-13.9	54.5*
C#CCOCCOCCOCCNc1nc(N2CCN(C(=O)[C@H](C(C)C)n3cc(CCO)nn3)CC2)nc(N2CCN(C(=O)[C@H]([C@@H](C)CC)n3cc(CCC(=O)O)nn3)CC2)n1	2.1	-0.4	0.6	-16.1
O=C(O)CCC(=O)N1CCN(Cc2ccc3c(c2)OCO3)CC1	7.2	-1.6	11.7*	-43.2
Cn1c(-c2c(N)n(CCCc3ccccc3)c3nc4ccccc4nc23)nc2ccccc21	-313.2	57.9*	0.6	2.9
CCCOc1ccccc1-c1nc2c([nH]1)c(=O)[nH]c(=O)n2C	2.1	-0.5	13.2*	-3.3
COC(=O)c1cc(CSc2nnc(NC3CCCCC3)s2)oc1C	-31.7	5.7	11.3*	-34.4
COC(=O)CN(C)C(=O)CC1C(=O)NCCN1CC(C)(C)C (configuration not stated)	-10.2	1.4	13.5*	-14.4
CC(C)n1cnc2c(Nc3cccc(Cl)c3)nc(NCCCO)nc21	4.5	-0.8	-2.0	5.9
O=C(c1ccccc1Cl)N1N=C(c2cccs2)CC1c1cccc(O)c1 (configuration not stated)	11.8	-2.4	11.3*	-0.9
CCCc1cc(NC(=O)COC(=O)c2nccnc2N)n(-c2ccccc2)n1	4.5	-0.8	1.0	-3.6
Cc1ccc(NC(=O)COc2cccc(C)c2C)cc1S(=O)(=O)N1CCCCCC1	-8.5	1.6	11.2*	-30.4
Cc1nc(-c2ccc(C(=O)Nc3ccc(F)cc3)cc2)cs1	-63.6	8.8	13.0*	-36.8
COc1ccccc1C(=O)NC(C)c1cccc2ccccc12 (configuration not stated)	4.3	-0.8	1.5	-1.1
O=C(NNC(=S)Nc1ccccc1)Nc1ccccc1	34.6*	-6.0	-8.2	23.4*
CC1CN(CC(O)c2ccc(Br)cc2)CCO1 (configuration not stated)	17.1	-3.3	-0.9	3.6
Fc1ccc(/C=C2\CCCC3=C2Nc2ncnn2C3c2ccc(F)cc2)cc1 (configuration not stated)	-31.1	5.7	10.5*	-59.4
Cc1nc2ccccc2c(=O)n1CCN1CCOCC1	13.9	-3.0	1.4	8.2
O=C(O)COc1ccccc1/C=N/NC(=O)c1cc(-c2ccccc2)nc2ccccc12	6.6	-1.2	-3.9	22.1
COc1ccccc1CNC(=O)CN(c1ccc(C)cc1)S(=O)(=O)c1c(C)noc1C	14.1	-2.7	-0.6	2.3
SMILES	OPRM1-OPRD1 inv	MOR-DOR ag	HTR5A ag	HTR5A inv ctr
C#CCNC(=O)C1=C[C@@H](c2ccc3c(c2)OCO3)[C@H](CCCO)[C@@H](OCC)O1	11.0	-1.9	11.4*	20.4
CCc1c(C)c(C#N)c2[nH]c3ccccc3n2c1=S	-4.8	1.0	5.8	2.3
COc1cc(NC(=O)c2cccc3c2C(=O)N(C2CCCCC2)C3)cc(OC)c1OC	6.0	-1.2	11.0*	-16.6
CC(C)[C@@H](C(=O)NCc1ccco1)N1C(=O)N2CCc3c([nH]c4ccccc34)[C@@]2(C)C1=O	8.1	-1.5	1.4	-31.8
O=C(COC(=O)/C=C/c1cccc(Br)c1)Nc1cccc(S(=O)(=O)NC2=NCCC2)c1	10.7	-2.8	-1.1	-3.1
Cc1ccc(C(C)C)c(OCC(O)CN(C)Cc2ccccc2)c1 (configuration not stated)	-25.1	5.6	11.8*	-44.4
CCN1C(Nc2ccccc2)=NC[C@@H]1C	-0.8	0.2	13.1*	-6.1
COCCN(C(=O)CCc1nnc(Cc2c[nH]c3ccccc23)o1)C(C)C	11.7	-2.3	11.9	-33.1
O=C(COC(=O)c1cc([N+](=O)[O-])ccc1N1CCOCC1)Nc1ccc(Cl)cn1	15.0	-2.8	-2.8	2.0
Cc1ccc2c(c1)S(=O)(=O)c1ccc3ccccc3c1N2	-10.1	2.0	0.8	-3.3
O=c1cc(CSc2nnc(NC3CCCCC3)s2)nc2sccn12	18.8	-4.0	-0.2	-10.0
Cn1cccc1/C=C(/C#N)C(N)=S	36.8*	-6.9	-4.3	2.4
Nc1ccc(C(=O)C(=O)c2ccc(N)cc2)cc1	12.6	-2.3	-0.6	2.2
C[N+](C)(C)CCC(=O)N1C/C(=C/c2ccccc2)C(=O)/C(=C\c2ccccc2)C1	9.7	-2.2	1.4	-5.2
Cc1ccc(NC(=O)/C=N/OCC(=O)NCc2ccccc2Cl)cc1	9.8	-1.8	13.9*	-39.7
COc1ccc2cc3cc(C(=O)NCC4COc5ccccc5O4)oc3nc2c1 (configuration not stated)	-36.6	6.7	13.5*	-47.6
Cc1ccc(Oc2ccc(NC(=O)C3=CC=CN4CCS(=O)(=O)N=C34)cc2)cc1	7.5	-1.9	2.2	8.3
CC(=O)c1sc2nc(SCC(=O)NCCc3ccccc3)[nH]c(=O)c2c1C	23.4	-7.1	12.8*	-27.1
CCOC(=O)N1CCN(C(=O)c2cc(COc3c(F)cccc3F)on2)CC1	9.4	-2.9	7.2	7.2
COc1ccc(NC(=O)CSc2c3c(nc4cc(Cl)ccc24)CCCC3)cc1OC	-4.2	0.7	-5.2	13.9
CCC1Sc2ccc(S(=O)(=O)N3CCN(c4ccccc4)CC3)cc2NC1=O (configuration not stated)	-23.8	4.8	6.2	-8.3
CC1CC(C)CN(S(=O)(=O)c2ccc(NC(=O)c3ccc(=O)[nH]c3)cc2)C1 (configuration not stated)	5.7	-1.5	6.8	-7.1
COc1cc(S(=O)(=O)NCc2cccnc2)c(OC)cc1Br	12.8	-2.5	10.0*	8.7
CSc1ccc(/C=C2\C(=N)N3N=C(CC(=O)N4CCOCC4)SC3=NC2=O)cc1	8.0	-1.6	11.9*	-36.7
COc1ccc(CCNC(=O)CSc2nc3sc(C(=O)O)c(C)c3c(=O)[nH]2)cc1OC	12.8	-2.4	1.1	-15.7
COc1ccccc1NC(=O)CS(=O)(=O)c1cccc2nsnc12	8.7	-1.9	12.0*	33.6
